The test relates to LXRa homodimer (NR concentration 270 nM). Nature of the test: PBM binding z-score (relative to random genomic background probes); higher = stronger binding; sequences stand for … in GC…GCGATTGACAGCGTAGAATGAAGG
Summed up: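 Binding z-scores were set against random background probes. The data came from custom Agilent 4×180K protein-binding microarrays carrying double-stranded probes with 34-nt variable regions, incubated 1 h with ligand-free nuclear receptor dimers. Partner-specific antibodies detected binding, and scanned fluorescence was regression-normalized.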
Consider CTACCAAAGTGAACAAGGTCGTTGATTACTATTC, for which the PBM binding z-score stood at 0.427.
Under GCTAGTTGCTCAGTAAAAGGTCACACACCGGTCG stands 4.51.
As for TCTCGGGGGACACGAAAGGTCAGAGCTCGACATC, the figure is 3.18.
Regarding AGTCAAAGTTCATCTAGGTAACGTAAGATATGCT, the PBM binding z-score stood at 5.07.
As for ATATGTAGGTCACATCCGGGTCATTCAGGCTATG, the figure is 3.31; as for AGAATGAGGTTAAGAGCAGGGAAACAGAATACAT, -0.281; as for GCTTACGGGTCAAAGGTTATAGCCTGAATAGAAT, 0.763.
Under CAAGCTAGGTCACGAAAGGTCAAAGTCGAATGAC stands 8.09.
Turning to TAGCCTATGTCATGGGCCAGTATACCACGCGAAC, the PBM binding z-score was -0.253.
The sequence CGTCCAAGGTCAGCAGGTCAGTGACAGCGACGTG yielded a PBM binding z-score of 0.47.
As for TCATATAGGTAAAGGTGAAAGTGGAACGATATGA, the figure is -0.0893; as for ATCTCAAGGTAACCAAGTTCAGTGAATGCCGAAC, 0.681.
Take CCTTACGGGTCAAGGTGATAGCACGGGTGGTACG: the PBM binding z-score was -0.313.
Sequence ACAGACAGGTGAGTGAAGGTATCTCAGCTGGACG registered a PBM binding z-score of -0.504.
With CAAACTAGGTCAAAGGTCCAAGTCGAGCCAACCA, the PBM binding z-score turned out to be 0.693.
ATATGTAGGTTAAGGGTCAGTCAGGTTGGTTCGC gave a PBM binding z-score of 1.44.
Under TCTGCTAGGTCAGTTGTTCAGCTAACGAGCTGCC stands -0.424.
Sequence AGTCAAAGTTCAGGAGGAGGTAACGTAAAGCACG registered a PBM binding z-score of 1.6.
For CCTTGCAGGCCAATCTGGGTCACTCAAGGCTTGA, the PBM binding z-score is -0.554.
Take AGAACGAAGGCAATGAGTTGATAGCACGGGTGGC: the PBM binding z-score was -0.545.
Turning to AGTCAAAGTTCACTAGGTAACGTGAGATTCAGCT, the PBM binding z-score came out at 2.64.
As for GTACCAAGGTGAATTGGTCGTTGATGAGTAGGCG, the figure is -0.495.

For the origin of these results see the supplement of paper PMC6555819.
